Source: PubChem BioAssay
Compounds with a hit are over-represented: about 1% of the library has one in this group of screens.
FadD28 FP inh = M. tuberculosis FadD28 bisubstrate binding inhibition; 0.22% of 360,000 active; FadD28 bisubstrate probe binding, fluorescence polarization; inhibition, % at 12.5 µM; in the data active = inhibition above about 8.5%, passing the limit was not always enough; inconclusive = no clear call, values can overlap the other calls
DUSP3 inh = blocks human VHR1 dual specificity phosphatase; P51452; recombinant VHR phosphatase, pNPP absorbance; inhibition, % at 13.3 µM; 0.52% of 290,000 active; AID 1654; in the data active = inhibition above about 50%
BioA inh = blocks M. tuberculosis BioA enzyme activity | purified M. tuberculosis BioA enzyme, plate reader | inhibition, % at 9.99 µM | 0.096% of 360,000 active; in the data active = inhibition above about 40%; inconclusive = no clear call, values can overlap the other calls
MazF activator = increases E. coli MazEF RNase cleavage of RNA; P0AE70; FAM/BHQ RNA-DNA oligo cleavage fluorescence, 5 h; activation, % at 20 µM; 0.32% of 350,000 active; in the data active = activation above about 50%
TcdB GH inh = TcdB glycohydrolase inhibition; 0.24% of 350,000 active; TcdB glycohydrolase enzymatic assay, plate reader; P18177; inhibition, % at 9.99 µM; in the data active = inhibition above about 10%
Target sequence (P18177 whole entry, looked up): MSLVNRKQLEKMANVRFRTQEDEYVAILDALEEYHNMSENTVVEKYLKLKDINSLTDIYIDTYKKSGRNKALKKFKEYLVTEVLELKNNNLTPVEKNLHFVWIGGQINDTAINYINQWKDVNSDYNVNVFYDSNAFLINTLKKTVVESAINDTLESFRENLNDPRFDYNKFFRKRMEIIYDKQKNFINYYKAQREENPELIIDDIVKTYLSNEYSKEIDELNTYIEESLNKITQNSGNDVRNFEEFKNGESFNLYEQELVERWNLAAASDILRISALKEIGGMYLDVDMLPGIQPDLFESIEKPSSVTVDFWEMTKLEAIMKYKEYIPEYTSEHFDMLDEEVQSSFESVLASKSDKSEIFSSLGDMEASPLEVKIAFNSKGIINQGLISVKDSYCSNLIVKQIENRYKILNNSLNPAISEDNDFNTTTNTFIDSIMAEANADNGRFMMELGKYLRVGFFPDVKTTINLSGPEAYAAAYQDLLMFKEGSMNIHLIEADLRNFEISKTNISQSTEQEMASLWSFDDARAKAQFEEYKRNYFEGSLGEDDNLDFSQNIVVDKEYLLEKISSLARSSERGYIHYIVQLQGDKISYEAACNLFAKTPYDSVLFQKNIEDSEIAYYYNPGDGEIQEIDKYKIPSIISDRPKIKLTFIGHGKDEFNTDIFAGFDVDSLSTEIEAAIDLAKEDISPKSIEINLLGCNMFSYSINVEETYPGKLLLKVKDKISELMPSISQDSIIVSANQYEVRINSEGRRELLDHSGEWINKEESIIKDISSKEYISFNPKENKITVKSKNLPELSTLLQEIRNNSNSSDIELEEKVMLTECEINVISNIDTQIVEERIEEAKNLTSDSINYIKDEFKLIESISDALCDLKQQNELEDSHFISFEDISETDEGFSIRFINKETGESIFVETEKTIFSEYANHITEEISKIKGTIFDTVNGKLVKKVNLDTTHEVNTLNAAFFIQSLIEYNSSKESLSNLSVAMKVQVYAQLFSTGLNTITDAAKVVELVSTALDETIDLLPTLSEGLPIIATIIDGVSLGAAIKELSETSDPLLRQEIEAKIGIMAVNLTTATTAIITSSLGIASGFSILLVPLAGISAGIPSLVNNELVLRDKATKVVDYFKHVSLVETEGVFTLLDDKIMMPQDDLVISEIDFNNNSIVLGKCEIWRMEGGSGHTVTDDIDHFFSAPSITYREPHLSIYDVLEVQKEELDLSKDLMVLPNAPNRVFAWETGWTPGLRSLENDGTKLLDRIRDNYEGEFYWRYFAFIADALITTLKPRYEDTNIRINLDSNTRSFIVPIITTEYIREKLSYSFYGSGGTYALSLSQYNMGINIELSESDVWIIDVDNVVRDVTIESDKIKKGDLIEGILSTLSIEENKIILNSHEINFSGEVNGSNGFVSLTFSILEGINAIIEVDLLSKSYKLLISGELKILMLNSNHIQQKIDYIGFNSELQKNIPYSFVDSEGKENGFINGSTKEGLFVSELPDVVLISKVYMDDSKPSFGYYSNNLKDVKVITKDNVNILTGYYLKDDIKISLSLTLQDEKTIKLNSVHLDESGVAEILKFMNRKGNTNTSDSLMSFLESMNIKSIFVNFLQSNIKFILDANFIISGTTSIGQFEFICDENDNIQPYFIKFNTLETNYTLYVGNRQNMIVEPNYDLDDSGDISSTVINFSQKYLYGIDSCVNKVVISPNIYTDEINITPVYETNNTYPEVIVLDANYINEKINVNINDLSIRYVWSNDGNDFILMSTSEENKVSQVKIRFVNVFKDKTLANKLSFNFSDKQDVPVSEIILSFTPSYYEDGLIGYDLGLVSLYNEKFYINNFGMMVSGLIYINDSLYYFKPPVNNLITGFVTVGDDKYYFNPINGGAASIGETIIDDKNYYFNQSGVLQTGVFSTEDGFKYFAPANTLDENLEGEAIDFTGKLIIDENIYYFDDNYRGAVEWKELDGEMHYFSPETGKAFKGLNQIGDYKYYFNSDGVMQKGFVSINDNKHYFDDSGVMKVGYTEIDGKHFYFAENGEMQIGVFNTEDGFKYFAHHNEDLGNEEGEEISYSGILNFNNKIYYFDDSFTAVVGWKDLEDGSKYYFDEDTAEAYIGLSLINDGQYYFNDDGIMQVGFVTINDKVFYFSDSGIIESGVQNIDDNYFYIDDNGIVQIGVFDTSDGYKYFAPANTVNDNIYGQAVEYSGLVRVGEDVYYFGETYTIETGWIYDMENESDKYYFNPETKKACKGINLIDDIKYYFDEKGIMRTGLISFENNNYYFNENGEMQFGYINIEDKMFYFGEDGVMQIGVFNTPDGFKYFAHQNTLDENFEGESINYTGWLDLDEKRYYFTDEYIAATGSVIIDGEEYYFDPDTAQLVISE
Y pestis TopoI = blocks Yersinia pestis topoisomerase I activity; activity, % at 10 µM; Y. pestis Topo-I cleavage product accumulation, plate reader; 0.064% of 360,000 active; in the data active = activity above about 50%, passing the limit was not always enough; inconclusive = no clear call, values can overlap the other calls
The depositor's hits bear a star; ? = inconclusive; nt = not tested or not shown; + = active, no number.

SMILES	FadD28 FP inh	DUSP3 inh	BioA inh	MazF activator	TcdB GH inh	Y pestis TopoI
COc1ccc(NC(=O)Nc2ccc3c(c2)[C@@H]2C[C@@H](CC(=O)N4CCN(C)CC4)O[C@@H](CO)[C@@H]2O3)cc1	nt	nt	-2	nt	0	nt
COc1ccc(C(=O)n2nc(-c3ccco3)nc2SC)cc1OC	0	-5	1	109*	3	9
Cc1nn2cc(-c3cccc(Cl)c3)cnc2c1Br	1	30	nt	-34	10*	10
COCCCNC(=O)C(C#N)c1nc2ccccc2nc1N1CCCC1 (stereo not given)	-1	nt	-5	739*	nt	-7
O=c1[nH]c(=O)n(-c2ccc(F)cc2)c(O)c1/C=C1\C=Nc2ccccc21	2	20	-2	-800	1	-2
COc1ccccc1S(=O)(=O)N1CC[C@H]2[C@H](CO)Nc3ccc(-c4cccc(C#N)c4)cc3[C@H]21	nt	nt	20	nt	nt	nt
Cc1ccc(NC(=O)C2OCCc3ccccc32)cc1C (stereo not given)	-3	16	-1	13	11*	-5
COc1cc(/C=N/NC2=NCCCCC2)ccc1O	0	-8	-1	1	14*	-7
CCC(=O)N1CC2(C1)[C@H](c1ccccc1)[C@@H](CO)N2C(=O)c1ccncc1	nt	nt	nt	nt	0	nt
CC(=O)N(C)C[C@@H]1Oc2ncc(C#Cc3cccnc3)cc2C(=O)N([C@H](C)CO)C[C@H]1C	nt	nt	11	nt	-1	nt
CCOC(=O)[C@H]1[C@H]2COc3ccc(Br)cc3[C@@H]2N2C(=O)CN(Cc3ccc(C)cc3)C(=O)[C@@]12C	-2	nt	0	-1	-5	21
O=C(O)c1cc(N2N=C(C(F)(F)F)/C(=C/C=C/c3ccco3)C2=O)ccc1Cl	77*	48	nt	-27	-2	-42
O=C(Nc1ccccc1F)N[C@@H]1CC[C@H](CCNS(=O)(=O)c2ccccc2)O[C@H]1CO	nt	nt	1	nt	1	nt
COc1ccc(N=c2oc3cc(O)ccc3cc2C(=O)NCC2CCCO2)cc1 (stereo not given)	1	8	0	4	nt	-5
CC1=NN(c2ccc([N+](=O)[O-])cc2)C(=O)C1	14*	nt	1	2	1	-10
COCC(=O)Nc1ccc2c(c1)[C@H]1C[C@@H](CC(=O)NCc3cccnc3)O[C@H](CO)[C@H]1O2	nt	nt	-2	nt	0	nt
Cc1[nH]c2ccccc2c1/C=N/NC(=O)c1cccc(S(=O)(=O)Nc2ccccc2Cl)c1	-1	0	-1	7	nt	-16
NC(=O)[C@@H]1CCCNc2c(I)cc([N+](=O)[O-])cc2C(=O)N[C@@H](CCCN=C(N)N)C(=O)N[C@@H](CCCN=C(N)N)C(=O)N1	nt	0	nt	nt	nt	nt
COc1ccccc1NC(=O)N(CCN(C)C)Cc1cc2cc(C)ccc2[nH]c1=O	-2	52*	2	3	nt	4
COc1cccc(NC(=O)N(C)C[C@@H]2Oc3ncc(C#Cc4ccncc4)cc3C(=O)N([C@H](C)CO)C[C@H]2C)c1	nt	nt	0	nt	0	nt
O=S(=O)(N[C@@H]1CC[C@@H](CCn2cc(-c3ccccn3)nn2)O[C@@H]1CO)c1cccc(F)c1	nt	nt	-1	nt	0	nt
Cc1cc(NC(=O)C2CC(c3ccc(F)cc3)=NO2)n(-c2ccccc2)n1 (stereo not given)	-3	50*	1	21	4	-9
COc1cccc(CN(C(=O)CN2C(=O)c3ccccc3S2(=O)=O)C(C(=O)NCC2CCCO2)c2ccco2)c1 (stereo not given)	-5	25	nt	8	1	22
CCN1CCN(C(=S)c2ccc(OCC(=O)Nc3ccc(OC)cc3)cc2)CC1	0	nt	-1	58*	nt	6
COc1cc(/C=N/NC(=O)CCNC(=O)c2ccccc2Cl)ccc1O	-1	2	nt	1	-3	-4
SMILES	FadD28 FP inh	DUSP3 inh	BioA inh	MazF activator	TcdB GH inh	Y pestis TopoI
Cc1ccc(S(=O)(=O)NCCNS(=O)(=O)c2ccc(C)cc2)cc1	-2	58*	0	6	2	2
CC1=NN(c2nc(-c3ccccc3)cs2)C(=O)C1	16*	-11	-2	-5	nt	-15
COc1ccc([N+](=O)[O-])cc1NC(=S)NC(C)=O	-2	18	nt	4	16*	-2
CCc1cccc2c(/C=N/NC(=O)c3cccc(S(=O)(=O)Nc4ccccc4Cl)c3)c[nH]c12	34*	2	nt	-17	nt	-20
COc1ccccc1NC(=O)/C(=N/OCc1ccc(F)cc1)C(C)=O	0	14	0	75*	2	9
C=C(C)n1c(=O)n(Cc2ccc(C)cc2)c2ccccc21	1	6	0	-4	-1	25
CC(=O)Oc1ccc2nc(/C=C/c3ccccc3)oc(=O)c2c1	-1	18	-4	3	12*	4
O=C(Nc1ccc(Cl)cc1)N[C@@H]1CC[C@H](CCn2cc(Cc3ccccc3)nn2)O[C@H]1CO	nt	nt	-1	nt	0	nt
CCc1c(C)sc(NC(=O)Cn2nc(C)c([N+](=O)[O-])c2C)c1C(N)=O	-2	53*	nt	2	nt	-3
O=C(CSCc1cccc(Br)c1)N=Nc1c(O)[nH]c2ccccc12	-2	19	nt	-1	nt	13
CCCc1nc2c([nH]1)c(=O)n(C)c(=O)n2C	-1	60*	-1	-3	1	-4
O=[N+]([O-])c1cc(S(=O)(=O)N2CCCCC2)ccc1NCc1cccc(Cl)c1	-2	51*	-3	-7	nt	-6
CC(=O)N[C@H]1C[C@@H]2O[C@@H](CO)CC[C@@H]2O[C@@H]1CCc1ccc(C#CC2(O)CCCC2)cc1	nt	nt	nt	nt	-1	nt
O=c1c2ccccc2c(C=Nc2ccccc2O)c(O)n1-c1nccs1	-1	14	nt	278*	0	-6
CCCN(C)C[C@H]1OCCCC[C@@H](C)Oc2ccc(NC(=O)NC(C)C)cc2C(=O)N([C@@H](C)CO)C[C@H]1C	nt	nt	-1	nt	-3	nt
CCOC(=O)c1sc2nc(N3CCOCC3)c3c(c2c1N)CCC3	1	15	8	-6	nt	7
COc1ccc(Br)cc1C(=O)Nc1ccc(O)cc1	-1	-8	1	5	24*	0
COc1cccc(-c2cnc3c(c2)C(=O)N([C@H](C)CO)C[C@@H](C)[C@H](CN(C)Cc2ccncc2)O3)c1	nt	nt	2	nt	0	nt
Cc1cccc2cc3c(N)c(C(=O)N4CCc5ccccc54)sc3nc12	0	5	-2	86*	1	-7
O=C(c1ccccc1C(=O)N1CCN(c2ccccc2F)CC1)N1CCN(c2ccccc2F)CC1	2	-6	2	0	nt	26
Cc1ccc(CNC(=O)c2cn(C)c3ccc(S(=O)(=O)N4CCOCC4)cc3c2=O)cc1	-1	52*	-1	0	0	18
O=C(N/N=C/c1ccc(O)c(O)c1)C1CC1	0	nt	-2	2	16*	-6
O=S(=O)(NC1CCN(Cc2ccc(OCCO)cc2)CC1)c1cc(C(F)(F)F)ccc1Cl	nt	nt	1	nt	-3	nt
COc1ccc2oc(C(=O)NCC3CCCO3)c(C)c2c1 (stereo not given)	-3	52*	-2	-1	3	-4
COc1ccccc1NC1=C(NC(C)=O)C(=O)c2ccccc2C1=O	-1	3	nt	218*	-1	-9
